Assay results published in PMC9911399, “Two distinct binding modes provide the RNA-binding protein RbFox with extraordinary sequence specificity”.
Positions count from the first letter of the chain named. Over roughly 16,000 sequences, “ka relative to ugcaugu” has its median near 0.0091; the highest 2% begin near 0.032. The sample as a whole holds a higher share of the highest values than the screen did.

T1: RBFOX1 RRM (Homo sapiens, UniProt Q9NWB1 109-208)
T1 sequence: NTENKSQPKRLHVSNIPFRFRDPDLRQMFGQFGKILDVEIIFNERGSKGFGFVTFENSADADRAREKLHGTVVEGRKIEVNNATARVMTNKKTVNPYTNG

B1: UAUUAAG (DNA:RNA)
RNA: GGGAGACCGGAAUUCAGAUUGUCCUAUUAAGUUAAAUCCCGUCGUAGCCACCA
DNA 1: CAATCTGAATTCCGGTCTCCC
DNA 2: TGGTGGCTACGACGGGATT
B2: UCGCAGA (DNA:RNA)
RNA: B1 RNA with A26C, U27G, U28C, A30G, G31A
DNA 1: CAATCTGAATTCCGGTCTCCC
DNA 2: TGGTGGCTACGACGGGATT
B3: AUACCGG (DNA:RNA)
RNA: B1 RNA with U25A, A26U, U27A, U28C, A29C, A30G
DNA 1: CAATCTGAATTCCGGTCTCCC
DNA 2: TGGTGGCTACGACGGGATT
B4: ACGUGUU (DNA:RNA)
RNA: B1 RNA with U25A, A26C, U27G, A29G, A30U, G31U
DNA 1: CAATCTGAATTCCGGTCTCCC
DNA 2: TGGTGGCTACGACGGGATT
B5: GCAGUUG (DNA:RNA)
RNA: B1 RNA with U25G, A26C, U27A, U28G, A29U, A30U
DNA 1: CAATCTGAATTCCGGTCTCCC
DNA 2: TGGTGGCTACGACGGGATT
B6: CUGUCCG (DNA:RNA)
RNA: B1 RNA with U25C, A26U, U27G, A29C, A30C
DNA 1: CAATCTGAATTCCGGTCTCCC
DNA 2: TGGTGGCTACGACGGGATT
B7: CUGCCCG (DNA:RNA)
RNA: B1 RNA with U25C, A26U, U27G, U28C, A29C, A30C
DNA 1: CAATCTGAATTCCGGTCTCCC
DNA 2: TGGTGGCTACGACGGGATT
B8: CUGCUCG (DNA:RNA)
RNA: B1 RNA with U25C, A26U, U27G, U28C, A29U, A30C
DNA 1: CAATCTGAATTCCGGTCTCCC
DNA 2: TGGTGGCTACGACGGGATT
B9: UGCUCGU (DNA:RNA)
RNA: B1 RNA with A26G, U27C, A29C, A30G, G31U
DNA 1: CAATCTGAATTCCGGTCTCCC
DNA 2: TGGTGGCTACGACGGGATT
B10: UCGUCGU (DNA:RNA)
RNA: B1 RNA with A26C, U27G, A29C, A30G, G31U
DNA 1: CAATCTGAATTCCGGTCTCCC
DNA 2: TGGTGGCTACGACGGGATT
B11: UGCCCGU (DNA:RNA)
RNA: B1 RNA with A26G, U27C, U28C, A29C, A30G, G31U
DNA 1: CAATCTGAATTCCGGTCTCCC
DNA 2: TGGTGGCTACGACGGGATT
B12: AAAUGGU (DNA:RNA)
RNA: B1 RNA with U25A, U27A, A29G, A30G, G31U
DNA 1: CAATCTGAATTCCGGTCTCCC
DNA 2: TGGTGGCTACGACGGGATT
B13: GAUCCGC (DNA:RNA)
RNA: B1 RNA with U25G, U28C, A29C, A30G, G31C
DNA 1: CAATCTGAATTCCGGTCTCCC
DNA 2: TGGTGGCTACGACGGGATT
B14: CCACACG (DNA:RNA)
RNA: B1 RNA with U25C, A26C, U27A, U28C, A30C
DNA 1: CAATCTGAATTCCGGTCTCCC
DNA 2: TGGTGGCTACGACGGGATT
B15: CUAAGCU (DNA:RNA)
RNA: GGGAGACCGGAAUUCAGAUUGUCCCUAAGCUUUAAAUCCCGUCGUAGCCACCA
DNA 1: CAATCTGAATTCCGGTCTCCC
DNA 2: TGGTGGCTACGACGGGATT
B16: UUUGUCG (DNA:RNA)
RNA: B1 RNA with A26U, U28G, A29U, A30C
DNA 1: CAATCTGAATTCCGGTCTCCC
DNA 2: TGGTGGCTACGACGGGATT
B17: UUGUUGU (DNA:RNA)
RNA: B15 RNA with C25U, A27G, A28U, G29U, C30G
DNA 1: CAATCTGAATTCCGGTCTCCC
DNA 2: TGGTGGCTACGACGGGATT
B18: UUGUUUG (DNA:RNA)
RNA: B1 RNA with A26U, U27G, A29U, A30U
DNA 1: CAATCTGAATTCCGGTCTCCC
DNA 2: TGGTGGCTACGACGGGATT
B19: UUUUGUG (DNA:RNA)
RNA: B1 RNA with A26U, A29G, A30U
DNA 1: CAATCTGAATTCCGGTCTCCC
DNA 2: TGGTGGCTACGACGGGATT
B20: UUUGUUG (DNA:RNA)
RNA: B1 RNA with A26U, U28G, A29U, A30U
DNA 1: CAATCTGAATTCCGGTCTCCC
DNA 2: TGGTGGCTACGACGGGATT
B21: UUUUUUG (DNA:RNA)
RNA: B1 RNA with A26U, A29U, A30U
DNA 1: CAATCTGAATTCCGGTCTCCC
DNA 2: TGGTGGCTACGACGGGATT
B22: UUUGUCC (DNA:RNA)
RNA: B15 RNA with C25U, A27U, A28G, G29U, U31C
DNA 1: CAATCTGAATTCCGGTCTCCC
DNA 2: TGGTGGCTACGACGGGATT
B23: UUGUCGU (DNA:RNA)
RNA: B15 RNA with C25U, A27G, A28U, G29C, C30G
DNA 1: CAATCTGAATTCCGGTCTCCC
DNA 2: TGGTGGCTACGACGGGATT
B24: UCCUUUG (DNA:RNA)
RNA: B1 RNA with A26C, U27C, A29U, A30U
DNA 1: CAATCTGAATTCCGGTCTCCC
DNA 2: TGGTGGCTACGACGGGATT
B25: UGACACA (DNA:RNA)
RNA: B15 RNA with C25U, U26G, A28C, G29A, U31A
DNA 1: CAATCTGAATTCCGGTCTCCC
DNA 2: TGGTGGCTACGACGGGATT
B26: AAUCAAU (DNA:RNA)
RNA: B1 RNA with U25A, U28C, G31U
DNA 1: CAATCTGAATTCCGGTCTCCC
DNA 2: TGGTGGCTACGACGGGATT
B27: GAAAAUG (DNA:RNA)
RNA: B1 RNA with U25G, U27A, U28A, A30U
DNA 1: CAATCTGAATTCCGGTCTCCC
DNA 2: TGGTGGCTACGACGGGATT
B28: CCUGCUU (DNA:RNA)
RNA: B15 RNA with U26C, A27U, A28G, G29C, C30U
DNA 1: CAATCTGAATTCCGGTCTCCC
DNA 2: TGGTGGCTACGACGGGATT
B29: AUGUAGU (DNA:RNA)
RNA: B15 RNA with C25A, A27G, A28U, G29A, C30G
DNA 1: CAATCTGAATTCCGGTCTCCC
DNA 2: TGGTGGCTACGACGGGATT
B30: UAUUUGU (DNA:RNA)
RNA: B1 RNA with A29U, A30G, G31U
DNA 1: CAATCTGAATTCCGGTCTCCC
DNA 2: TGGTGGCTACGACGGGATT
B31: CACGCGU (DNA:RNA)
RNA: B15 RNA with U26A, A27C, A28G, G29C, C30G
DNA 1: CAATCTGAATTCCGGTCTCCC
DNA 2: TGGTGGCTACGACGGGATT

What follows are binders tested against T1, RBFOX1 RRM (assay: EMSA; HiTS-Eq, 1 nM pool, 10 min; buffer printed only for the single-RNA assays: 10 mM Tris pH 7.5, 150 mM NaCl, 3.4 mM EDTA, 0.001% NP-40, 30 C). Details: tags: His6 N-terminal (pET28a); label: 5' 32P.
Outline: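 A pool of RNA with 7 randomized nucleotides, 5′-radiolabelled and with DNA-annealed flanks, was equilibrated at 1 nM for 10 min in 50 µL with purified RbFox RRM, wild type or mutant, across increasing protein concentrations. Free RNA was separated by 8% native PAGE, excised, reverse-transcribed, barcoded by PCR and sequenced. Relative association constants were obtained from read-count changes of each RNA species versus the control reaction and normalised to the cognate motif.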
B1 was tested, and the binding signal was 0.0136 KA relative to UGCAUGU. For B2, the binding signal was 0.013 KA relative to UGCAUGU. B3 was tested, and the binding signal was 0.00158 KA relative to UGCAUGU. In the case of B4, the binding signal is reported as 0.0131 KA relative to UGCAUGU. B5 was tested, and the binding signal was 0.0127 KA relative to UGCAUGU. B6 was tested, and the binding signal was 0.0164 KA relative to UGCAUGU. B7 was tested, and the binding signal was 0.0183 KA relative to UGCAUGU. In the case of B8, the binding signal is reported as 0.0406 KA relative to UGCAUGU. With B9 the binding signal was 0.0359 KA relative to UGCAUGU. With B10 the binding signal was 0.0184 KA relative to UGCAUGU. For B11, the binding signal was 0.0214 KA relative to UGCAUGU. For B12, the binding signal was 0.00783 KA relative to UGCAUGU. In the case of B13, the binding signal is reported as 0.0132 KA relative to UGCAUGU. For B14, the binding signal was 0.0022 KA relative to UGCAUGU. With B15 the binding signal was 0.00577 KA relative to UGCAUGU. In the case of B16, the binding signal is reported as 0.0272 KA relative to UGCAUGU. With B17 the binding signal was 0.0241 KA relative to UGCAUGU. For B18, the binding signal was 0.0392 KA relative to UGCAUGU. For B19, the binding signal was 0.0302 KA relative to UGCAUGU. In the case of B20, the binding signal is reported as 0.0349 KA relative to UGCAUGU. In the case of B21, the binding signal is reported as 0.0341 KA relative to UGCAUGU. In the case of B22, the binding signal is reported as 0.0149 KA relative to UGCAUGU. For B23, the binding signal was 0.0256 KA relative to UGCAUGU. B24 was tested, and the binding signal was 0.0195 KA relative to UGCAUGU. B25 was tested, and the binding signal was 0.00643 KA relative to UGCAUGU. In the case of B26, the binding signal is reported as 0.000959 KA relative to UGCAUGU. In the case of B27, the binding signal is reported as 0.00709 KA relative to UGCAUGU. With B28 the binding signal was 0.0137 KA relative to UGCAUGU. For B29, the binding signal was 0.00813 KA relative to UGCAUGU. B30 was tested, and the binding signal was 0.0237 KA relative to UGCAUGU. B31 was tested, and the binding signal was 0.00634 KA relative to UGCAUGU.
